Assay outcomes deposited in PubChem BioAssay by National Center for Advancing Translational Sciences (NCATS).
Sfp inh – blocks B. subtilis Sfp PPTase activity; Q9F4F7; Biochemical Sfp PPTase activity, qHTS; Potency, µM, hits mostly inhibitors; 3.5% of 310,000 active; AID 1490;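 note: the enzyme is Sfp with the accession as filed and its product quenches rhodamine fluorescence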
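Step 1, compound plus 15 nM Sfp-PPTase, 15 min, room temperature. Step 2, add rhodamine-CoA (5 uM) and BHQ-2-YbbR (12.5 uM). Step 3, read 525/598 nm fluorescence at 0 and 30 min.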
HP1b binding inh – HP1-beta chromodomain-methylated histone interaction inhibition | AlphaScreen HP1-beta / biotin-H3K9me3 peptide binding | Potency, µM (titrated, usually from 114 µM), hits mostly inhibitors | 0.56% of 390,000 active | AID 540317; note: nearly all actives have a fitted effect of over 70% in size
Target sequence (P83916 whole entry, looked up): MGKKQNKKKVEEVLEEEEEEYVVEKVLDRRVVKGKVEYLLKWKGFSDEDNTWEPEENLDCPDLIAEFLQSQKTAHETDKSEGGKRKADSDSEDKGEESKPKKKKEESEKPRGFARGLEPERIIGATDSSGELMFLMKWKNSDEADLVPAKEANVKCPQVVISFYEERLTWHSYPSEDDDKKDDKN
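Compound inhibition of the preformed complex between 50 nM HP1-beta and 50 nM biotinylated H3K9me3 peptide was read by AlphaScreen. Buffer was PBS pH 7.4 with 0.01% Tween-20. Incubations ran 30 min at room temperature, with 10 ug/mL donor/acceptor beads.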
BAZ2B block – BAZ2B (human) inhibition; Q9UIF8; AlphaScreen BAZ2B-H3K14Ac peptide displacement; Potency, µM (doses to about 114 µM), hits mostly inhibitors; 4.4% of 360,000 active; AID 504333; note: nearly all actives have a fitted effect of over 60% in size
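BAZ2B (50 nM) with biotin-H3(5-23)K14Ac peptide (50 nM) in PBS pH 7.4, 0.01% Tween-20, preformed 30 min, then compound 30 min at room temperature; top concentration 110uM. AlphaScreen streptavidin donor/nickel chelate acceptor beads (10 ug/mL final), 20 min dark, signal read.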
G9a block – inhibitors of human histone lysine methyltransferase G9a | Q96KQ7 | G9a H3K9 monomethylation, AlphaScreen, 2 h | Potency, µM (top dose mostly 102 µM), most hits filed as inhibitors | 8.8% of 350,000 active; note: nearly all actives have a fitted effect of over 75% in size
Target sequence (Q96KQ7 913-1193 limits assumed): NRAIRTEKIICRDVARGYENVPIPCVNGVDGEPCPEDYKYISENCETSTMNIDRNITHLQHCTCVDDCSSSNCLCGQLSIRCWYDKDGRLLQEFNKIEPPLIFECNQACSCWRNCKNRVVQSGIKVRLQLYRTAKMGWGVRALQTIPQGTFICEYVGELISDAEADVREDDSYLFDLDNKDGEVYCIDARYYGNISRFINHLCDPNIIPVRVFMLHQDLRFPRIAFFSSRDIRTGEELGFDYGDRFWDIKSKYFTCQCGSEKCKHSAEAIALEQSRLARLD
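Using a bead-based AlphaScreen, monomethylated H3K9 product from 2 h room-temperature reactions (G9a 20 nM, peptide 500 nM, SAM 20 uM) was detected with 0.5 ug/mL rabbit anti-H3K9me1 antibody.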
JMJD2A Tudor inh – inhibitors of human JMJD2A Tudor domain. O75164. AlphaScreen JMJD2A-Tudor / H3K4me3 peptide binding. Potency, µM (highest dose often 114 µM), most hits filed as inhibitors. 4.4% of 390,000 active; note: nearly all actives have a fitted effect of over 50% in size
Large screens that a line does not name were inactive; ! = not active in a repeat. Shown are actives, neighbours in structure and some others; about 12% of the full set was active somewhere. Calls come from the whole dose curve; as a rule, active = well fitted curve in the direction sought with a large enough effect; inconclusive = small, poorly fitted or top-dose-only effect, or another doubt; inactive = no such curve, though single readings can be large; an effect the other way counts as inactive or inconclusive.

Cc1cccc(NC(=O)c2nc(S(C)(=O)=O)ncc2Cl)c1	G9a block 8.91µM (no result: Sfp inh)
Cc1sc2ncnc(Sc3ccccc3C(=O)Nc3ccc(Br)cc3)c2c1C	Sfp inh 50µM, HP1b binding inh inconclusive, G9a block 8.9µM, JMJD2A Tudor inh inconclusive
Cc1c(C(=O)NCC2COc3ccccc3O2)oc2ccc(S(=O)(=O)N3CCOCC3)cc12 (configuration not stated)	G9a block 50µM
Cc1[nH]n(-c2ccc(Br)cc2)c(=O)c1C=Nc1ccc(S(=O)(=O)Nc2nccs2)cc1	BAZ2B block inconclusive, JMJD2A Tudor inh inconclusive
CSC(C1CCCC1)n1nnc2ccccc21 (configuration not stated)	none (no result: Sfp inh)
CN(C)/C=C1/C=C(c2ccccc2)OC1=O	Sfp inh 39.8µM, G9a block 35.5µM
CC(NC(=O)c1ccco1)C(c1cccs1)N1CCN(c2ccc(F)cc2)CC1 (configuration not stated)	BAZ2B block 50.1µM, G9a block 50.1µM
CN(C)CCNC(=O)c1ccc2c(=O)n(Cc3ccc(Cl)cc3)c(=S)[nH]c2c1	Sfp inh inconclusive, BAZ2B block inconclusive, G9a block inconclusive
O=C(c1ccc(S(=O)(=O)Nc2ccccc2F)cc1)N1CCCC1	none (no result: Sfp inh)
O=C(Oc1ccc(-c2nnco2)cc1)c1ccco1	none (no result: Sfp inh)
CCN(CC)C(=O)c1cc(-c2ccc(Cl)cc2)on1	none (no result: Sfp inh)
c1ccc(-c2nc(-c3ccccc3)c(Nc3ccc4ccccc4c3)o2)cc1	none (no result: HP1b binding inh, BAZ2B block, G9a block, JMJD2A Tudor inh)
CCCc1cc(=O)[nH]c2nnc(SCC(=O)NC3CCCC3)n12	G9a block 18µM (no result: Sfp inh)
COC(=O)c1ccc(CSc2cc(C)c3ccccc3n2)o1	Sfp inh 25µM
Cc1cc(C(=O)N/N=C/c2cccnc2)n[nH]1	none
COc1cccc(CN2CCC(C(=O)N3CCN(Cc4ccc5c(c4)OCO5)CC3)CC2)c1	HP1b binding inh inconclusive, JMJD2A Tudor inh 0.89µM
COc1ccc(CNC(=O)c2cnc3sc(N4CCCC4)nn3c2=O)c(OC)c1	none (no result: Sfp inh)
COc1ccc(N2Cc3ccc(C(=O)N/N=C\c4ccc(O)cc4O)cc3C2)cc1	BAZ2B block inconclusive, G9a block 28µM (no result: HP1b binding inh, JMJD2A Tudor inh)
O=C(O)CCN1C(=O)/C(=C2\C(=O)N(Cc3ccc(F)cc3)c3ccccc32)SC1=S	HP1b binding inh 28.2µM, BAZ2B block 2.51µM, G9a block 15.8µM, JMJD2A Tudor inh 25.1µM
CCn1ccnc1CN1CCc2c([nH]c3ccccc23)C1C1CCCCC1 (configuration not stated)	BAZ2B block 35µM, G9a block 45µM, JMJD2A Tudor inh 14µM
Cc1cc(=O)n2c(C(=O)Nc3ccc(C(=O)OC(C)C)cc3)c(C(=O)Nc3ccccc3)sc2n1	G9a block 44.7µM
Cn1cnc([N+](=O)[O-])c1SCC(=O)NN	Sfp inh 56.2µM, BAZ2B block inconclusive, G9a block 7.08µM
O=C(Cn1ncc2c([nH]c3ccccc32)c1=O)N1CCOCC1	none
Cc1ccccc1C1=C/C(=C(\SS/C(C(=O)c2ccc(OCC(=O)O)c(Cl)c2Cl)=C2\C=C(c3ccccc3C)SS2)C(=O)c2ccc(OCC(=O)O)c(Cl)c2Cl)SS1	HP1b binding inh 20µM, JMJD2A Tudor inh 28µM (no result: Sfp inh, BAZ2B block, G9a block)
COc1ccc(-c2cc(C(=O)Nc3ccc(Cl)cc3Cl)c3ccccc3n2)cc1OC	Sfp inh 35µM
O=C(O)c1ccc2c3n(nc2c1)-c1ccc(Cl)cc1CO3	BAZ2B block inconclusive, G9a block 50.1µM
O=CN1CCN(C(=O)c2ccccc2F)CC1	none (no result: BAZ2B block)
O=C(COC(=O)c1cccc(C(=O)OCC(=O)NC2CCCCC2)n1)NC1CCCCC1	G9a block 50µM, JMJD2A Tudor inh inconclusive
CC(C)N(C(=O)CSc1nnc(-c2cc3ccccc3cc2O)n1Cc1ccco1)C(C)C	G9a block 13µM
CCOc1cc(/C=C2/NC(=O)N(CC(=O)Nc3cccc(C)c3)C2=O)ccc1OCC(N)=O	JMJD2A Tudor inh 56µM
CN(CCC#N)C(=O)COC(=O)c1c2c(nc3ccccc13)/C(=C/c1ccco1)CC2	HP1b binding inh inconclusive, BAZ2B block 44.7µM, G9a block 22.4µM, JMJD2A Tudor inh 89.1µM
CCOC(=O)c1cc2occc2n1Cc1ccc(F)cc1	BAZ2B block inconclusive
O=C(N/N=C/c1c(O)ccc2ccccc12)c1ccc(Br)o1	BAZ2B block 56.2µM, G9a block inconclusive, JMJD2A Tudor inh inconclusive
O=c1cc(-c2ccccc2O)oc2cc(O)cc(O)c12	none (no result: HP1b binding inh, BAZ2B block, G9a block, JMJD2A Tudor inh)
Cc1ccsc1CNCc1cc(Cl)ccc1O	none (no result: Sfp inh)
O=C(CNCCc1ccc(Cl)cc1)Nc1ccc(C(=O)N2CCCCC2)cc1	Sfp inh inconclusive, HP1b binding inh inconclusive, BAZ2B block 20µM, G9a block 7.9µM, JMJD2A Tudor inh 3.2µM
CCCSc1ncc(Cl)c(C(=O)Nc2ccc(S(=O)(=O)N(C)c3ccccc3)cc2)n1	none (no result: Sfp inh)
CCOC(=O)c1cc(-c2ccccc2)sc1NC(=O)c1ccc(OC)c(OC)c1	Sfp inh 32µM, HP1b binding inh inconclusive, G9a block 3.5µM, JMJD2A Tudor inh inconclusive
COc1nccnc1NS(=O)(=O)c1ccc(NC(=S)NC(=O)c2ccc(F)cc2)cc1	Sfp inh 50µM, G9a block inconclusive
COc1ccc(N2CCN(C(=O)c3cc4c(=O)n(Cc5cccs5)ccc4nc3C)CC2)cc1	BAZ2B block 50µM, G9a block inconclusive, JMJD2A Tudor inh inconclusive (no result: Sfp inh)
O=C(O)C1C2C=CC(O2)C1C(=O)Nc1cccc(C(F)(F)F)c1 (configuration not stated)	none (no result: G9a block)
CCOc1cc(N2CCOCC2)c(OCC)cc1NC(=O)COc1ncnc2ccccc12	BAZ2B block inconclusive, G9a block inconclusive
O=C(NCc1cccc(Cl)c1)c1ccc2c(c1)nc1n2CCOC1	none (no result: Sfp inh)
COc1ccccc1NC(=O)COc1ccc(/C=N/NC(=O)CSCc2ccc(Cl)cc2)cc1	Sfp inh 40µM (no result: G9a block)
CCOc1ccc(NS(=O)(=O)c2ccc(OCC)c3ncccc23)cc1	none
CC(C)[C@@H](CC(=O)N[C@@H]1CCCC[C@H]1C(=O)N[C@H](CC(=O)N[C@@H](CCC(=O)O)CC(=O)O)Cc1ccccc1)NC(=O)C[C@H](Cc1c[nH]c2ccccc12)NC(=O)[C@@H]1CNCC[C@H]1N	none (no result: HP1b binding inh, BAZ2B block, G9a block, JMJD2A Tudor inh)
O=C(CNC(=O)c1ccccc1F)NCC(c1cccs1)N1CCOCC1 (configuration not stated)	none (no result: Sfp inh)
O=C(CCc1nnc2n(Cc3ccccc3Cl)c(=O)c3ccccc3n12)Nc1ccc(F)cc1	none (no result: Sfp inh)
COc1ccc(OCC(=O)Nc2ccc3c(c2)n(C)c(=O)n3C)cc1	BAZ2B block inconclusive
OC(C#CCN1CCCC1)c1ccccc1 (configuration not stated)	G9a block 45µM
Cc1oc(-c2cccc(Cl)c2)nc1CSc1nnc(C)n2c1cc1occc12	none (no result: Sfp inh)
Cn1ncc2c(=S)nc(Cl)[nH]c21	JMJD2A Tudor inh 22µM (no result: Sfp inh, BAZ2B block, G9a block)
CNc1cc(NS(=O)(=O)c2ccc(N)cc2)nc(NC)n1	BAZ2B block 50µM, JMJD2A Tudor inh 89µM
Cc1ccc(OCC(=O)N(C)CCc2ccccn2)cc1	BAZ2B block inconclusive, JMJD2A Tudor inh 10µM
COc1ccc(CCNC(=O)CNS(=O)(=O)c2ccc(N(C)C)c([N+](=O)[O-])c2)cc1OC	G9a block inconclusive
